NPC1 prom act = activates the NPC1 promoter. Huh7 NPC1 promoter luciferase reporter, 24 h. Potency, µM (titrated, usually from 9.22 µM), inactives show at the highest dose activation, most hits filed as activators. hit rate 2.4% among 320,000; note: % of control where 0% means no effect; nearly all actives have a fitted effect of over 60% in size
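Stable NPC1-promoter luciferase Huh7 line; cpd (DMSO) 24 h, 37 °C, 5% CO2; Amplite luciferase reagent 10 min RT; luminescence readout. qHTS format.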
Rab9 promoter act = activators of Rab9 promoter | Huh7 Rab9 promoter-luciferase reporter, luminescence, 24 h | Potency, µM (titrated, usually from 9.22 µM), for inactives: at the top dose activation, negative = inhibition, actives largely listed as activators | AID 485297 | hit rate 2.8% among 320,000; note: % of control where 0% means no effect; nearly all actives have a fitted effect of over 60% in size
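Huh7 reporter line, Rab9 promoter upstream of luciferase. Compound exposure 24 h at 37 °C in reduced-serum medium with 10% FBS. Read-out: luminescence.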
ELG1 genotoxic = inducers of genotoxicity in HEK293T ELG1-luciferase cells | HEK293T ELG1-luciferase reporter, luminescence, 16 h | Potency, µM (titrated, usually from 46 µM), for the others: top-dose activity change, positive = activation, most hits filed as activators | hit rate 1.3% among 330,000; note: % of control where 0% means no effect; nearly all actives have a fitted effect of over 60% in size
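Quantitative HTS format in 1536-well plates. HEK293T ELG1-luciferase reporter cells receive test compound and are incubated 16 hr at 37 °C, 5% CO2; ONE-Glo added, 30 min room temperature, then luminescence read.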
FLuc modulator = counter-screen for miR-21 project: firefly luciferase inhibitors or activators | P08659 | purified FLuc, Km substrates, luminescence inhibition | Potency, µM (highest dose often 57.5 µM), without a hit: at the top dose activity change, negative = inhibition, usual class: inhibitors | hit rate 6.9% among 360,000;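 note: plate controls were vehicle for no effect and reference inhibitor for full effect; nearly all actives have a fitted effect of over 55% in size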
Target sequence (P08659 whole entry, looked up): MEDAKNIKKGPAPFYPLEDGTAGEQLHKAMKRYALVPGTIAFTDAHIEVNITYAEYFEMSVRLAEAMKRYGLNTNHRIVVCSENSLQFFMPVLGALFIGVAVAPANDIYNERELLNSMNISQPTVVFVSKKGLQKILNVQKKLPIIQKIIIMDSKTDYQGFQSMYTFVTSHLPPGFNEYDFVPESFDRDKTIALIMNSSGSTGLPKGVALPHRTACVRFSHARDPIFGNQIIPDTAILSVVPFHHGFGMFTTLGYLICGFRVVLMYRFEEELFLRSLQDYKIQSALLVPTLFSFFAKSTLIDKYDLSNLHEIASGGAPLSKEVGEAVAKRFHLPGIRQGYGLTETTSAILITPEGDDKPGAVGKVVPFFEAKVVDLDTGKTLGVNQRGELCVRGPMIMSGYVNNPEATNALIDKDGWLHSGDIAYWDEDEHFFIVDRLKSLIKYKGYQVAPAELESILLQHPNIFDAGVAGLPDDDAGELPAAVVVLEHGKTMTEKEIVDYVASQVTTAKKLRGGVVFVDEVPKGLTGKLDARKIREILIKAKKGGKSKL
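Biochemical qHTS of compounds, final roughly 60 µM downward over six points, against 10 nM purified firefly luciferase using Km concentrations of substrates (10 uM D-luciferin, 10 uM ATP) in Tris acetate pH 7.5 buffer; luminescence output.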
SMN2 splice enh = enhancers of SMN2 splice variant expression. HEK293 SMN2-luciferase splicing reporter, luminescence, 30-36 h. Potency, µM (titrated, usually from 46.1 µM), for inactives: at the highest dose activity change, positive = activation, most hits filed as activators. AID 1458. hit rate 2.8% among 210,000; note: % of control where 0% means no effect; nearly all actives have a fitted effect of over 55% in size
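HEK293 cells carry an SMN2 […]–luciferase reporter in which exon 7 inclusion puts luciferase in frame. Cells were plated 10-12 h before compound addition, then incubated 30-36 h at 37C. ONE-Glo luminescence was read; sodium butyrate at 4.5 mM final served as control.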
KinaseGlo FLuc = blocks Kinase-Glo luciferase, a counter-screen artifact | Kinase-Glo luciferase, ATP luminescence, 8 min | Potency, µM (series often up to 38.3 µM), without a hit: at the highest dose activity change, negative = inhibition, most hits filed as inhibitors | hit rate 0.28% among 200,000 | AID 1379; note: % is set by controls: 0 for no effect and ±100 for the full control effect; nearly all actives have a fitted effect of over 60% in size
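Substrate mix (final 50 mM imidazole pH 7.2, 50 mM KCl, 7 mM MgCl2, 10 uM ATP, 0.01% Tween 20, 0.05% BSA) plus pin-tool compound, then Kinase-Glo detection mix; 8 min ambient, luminescence read.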
Numbers without * were called inactive; ? = inconclusive; . = not tested or not shown; [ ] = remark or other dose. Hits are enriched below; roughly 7.5% of the tested compounds scored in any of these assays. Calls come from the whole dose curve; as a rule, active = well fitted curve in the direction sought with a large enough effect; inconclusive = small, poorly fitted or top-dose-only effect, or another doubt; inactive = no such curve, though single readings can be large; an effect the other way counts as inactive or inconclusive. Potency is the fitted concentration of half-maximal effect.

SMILES	NPC1 prom act	Rab9 promoter act	ELG1 genotoxic	FLuc modulator	SMN2 splice enh	KinaseGlo FLuc
CCCCNC(=O)C(CC)Sc1nc2ccccc2c(=O)n1Cc1ccco1 (stereo unspecified)	.	.	.	1%	.	.
C/C(=N\O)C(=O)NCCN(C)C	1%	-4%	3%	-1%	-10%	-4%
O=C(COC(=O)C1CC1)Nc1ccc(OC(F)F)cc1	0%	0%	10%	?	-6%	-2%
Cc1cccc(CN2CCN(CC(=O)Nc3c(C)cccc3C)S2(=O)=O)c1	.	.	.	5%	.	.
Cn1ccc(NC(=O)c2ccc([N+](=O)[O-])cc2)n1	3%	1%	0%	3%	.	.
CC(C)(Oc1ccc(Cl)cc1)C(=O)Nc1nc2ccc(S(C)(=O)=O)cc2s1	.	.	.	-16%	-16%	.
O=C1NC(c2ccccc2Cl)=N/C1=C/c1ccco1	9%	?	?	0.3µM*	.	.
Cc1ccc2nc(-c3ccc4c(c3)OCCO4)cn2c1	-32%	-37%	?	0.067µM*	.	.
CC1=Nc2ccccc2/C1=C/c1c(N)n2c(S(=O)(=O)C(C)C)nsc2nc1=O	-3%	-4%	1%	24µM*	2%	2%
Cc1ccc(C(=O)O/N=C/c2ccc3c(c2)OCO3)cc1	0%	10%	0%	1.2µM*	2%	-4%
N/C(=N\OC(=O)c1cccs1)c1cccnc1	1%	0%	?	8.5µM*	.	.
CC(C)Cn1c(/C=N/Nc2nc3ccccc3[nH]2)nc2ccccc21	-21%	-32%	?	?	-72%	-2%
CN(C)CCCNS(=O)(=O)c1cc(Cl)ccc1Cl	-1%	17%	18µM*	6%	11%	-1%
O=C(c1cc(COc2c(F)cccc2F)on1)N1CCC(c2ccccc2F)C1 (stereo unspecified)	29%	?	?	15µM*	.	-3%
O=C(O/N=C1\CCCc2ccccc21)c1ccc(F)cc1	7%	-4%	?	0.21µM*	12%	-16%
COc1cccc(/C=C/C(=O)Nc2ccc(OC)nc2)c1	27%	25%	6%	11µM*	1%[1.84 µM]	-4%
CC(C)c1ccc(OCC(=O)N2CCCCCC2)c(Br)c1	?	2.8µM*	?	21µM*	25%	0%
COc1cc(CN2CC(=O)N(c3cc(Cl)ccc3C)C2=S)cc(OC)c1OC	-8%	-5%	-6%	-1%	.	.
Cc1ccc(Nc2c(-c3ccc(N4CCOCC4)cc3)nc3ncccn23)c(C)c1	0%	-4%	-2%	19µM*	1%	-2%
O=C(/C=C/c1cccs1)NC1CC1	7%	18%	4%	-18%	2%	-4%
O=S(=O)(c1cccc(-c2csc(-c3cccnc3)n2)c1)N1CCOCC1	-1%	?	-1%	-2%	.	.
CCc1ccccc1NC(=O)Nc1cc(C(=O)NCc2ccc(OC)cc2)ccc1N1CCCC1	.	.	.	0%	.	.
O=C(CNC(=O)c1cccs1)OCc1c(F)cccc1Cl	0%	-1%	?	15µM*	.	.
CN(C)/N=C/C=C1\CC/C(=C\c2ccc(Br)cc2)C1=O	17%	?	?	?	1%	0%
COc1ccc(NC(=S)Nc2ccccc2)cc1	-1%	14%	3%	-19%	-2%[9.22 µM]	-5%[7.66 µM]
C=CCn1cccc(C(=O)Nc2ccc(OC)cc2)c1=O	?	?	12%	?	.	-14%
COc1ccc(N=Cc2[nH]c3ccccc3c2O)cc1	8%	?	13%	2.1µM*	?	-19%
Cc1ccnc(SCc2cn3c(C)cc(C)nc3n2)n1	-2%	-2%	6%	0%	23%	2%

Screening results deposited in PubChem BioAssay by National Center for Advancing Translational Sciences (NCATS).
